target: Alpha-bungarotoxin (Bungarus multicinctus) (UniProt P60615); experiment: alpha-bungarotoxin binders on microarray, profiling panel, artefact control for SMM control protein annotation, biochemical, small-molecule microarray, Alexa647 label, 635/667 nm fluorescence (AID 1117); conditions: alpha-BTX-A647 binding fluorescence, higher = more signal
Sequence (P60615 whole entry, looked up): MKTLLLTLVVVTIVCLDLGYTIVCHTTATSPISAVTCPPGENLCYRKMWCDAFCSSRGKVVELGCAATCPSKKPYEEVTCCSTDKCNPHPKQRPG

SMILES | composite z-score
CC(C)c1ccc(NN2C(C(O)c3ccc(N(C)C)cc3)C=CC3C(=O)N(c4ccccc4)C(=O)C32)cc1 (stereo unspecified) | 1.73
CC(C)NC(=O)[C@@H]1c2ccccc2C(=O)N(Cc2ccccc2)[C@H]1c1ccc(CO)cc1 | 0.181
CCOC(=O)C[C@H]1[C@H](OC(=O)c2ccccc2-c2ccccc2)[C@@H](NC(=O)Cc2ccc(OC)cc2)c2cc(OCCCO)ccc2N1C(=O)c1ccccc1 | -0.0826
Cc1ccc(S[C@]2(C(=O)O)CC(=O)N(C3Cc4ccccc4C3)[C@@H]2c2ccc(CO)cc2I)cc1 | 0.835
CC(C)(C)OC(=O)CC[C@@]1(C(=O)NCCN2CCOCC2)N=C(c2ccc(OCCCO)cc2)O[C@@H]1c1ccccc1 | 2.08
CCCN1C(=O)[C@@]2(CCC(=O)OC(C)(C)C)N=C(c3ccc(OCCCO)cc3)O[C@H]2c2ccccc21 | 0.285
COCCOC(=O)N1C(=O)[C@@]2(c3cc(C#CCC(C(=O)OC)C(=O)OC)ccc31)[C@H](c1ccc(O)cc1)N1[C@H](c3ccccc3)[C@H](c3ccccc3)OC(=O)[C@H]1[C@@H]2C(N)=O | 0.944
N#Cc1ccc(NN2C(C(O)c3ccc([N+](=O)[O-])cc3)C=CC3C(=O)N(c4ccccc4)C(=O)C32)cc1 (stereo unspecified) | 0.752
COCC(=C=CC[C@H](O)c1ccc(OCCO)cc1)C[C@H](O)c1cc(Cl)cc(Cl)c1O | 0.155
CCOC(=O)C1=CC[C@@H](c2ccccc2)N(S(=O)(=O)c2ccc(C)cc2)[C@H]1C(=O)OCC | 0.384
CCCCCN1CC=CC23O[C@@H]4C=CCOC(=O)[C@@H]4[C@H]2C(=O)N(CCCO)[C@@H]3C1=O (stereo partly specified) | -0.339
C[C@]1(C(=O)NCc2ccccc2)c2ccccc2C(=O)N(Cc2cc(F)cc(C(F)(F)F)c2)[C@H]1c1ccc(CO)cc1 | 0.0471
COc1ccc(C(O)C2C=CC3C(=O)NC(=O)C3N2Nc2ccccn2)cc1OCc1ccccc1 (stereo unspecified) | 0.251
C=C(CCCC)C(=O)CC[C@H](OC(=O)c1cccnc1)c1cccc(OCCO)c1 | -0.0331
O=C1OCCC/C=C\[C@H]2OC34C=CCN(Cn5nnc6ccccc65)C(=O)[C@H]3N(CCCCCO)C(=O)[C@@H]4C12 (stereo partly specified) | -0.697
CC(C)CNC(=O)[C@@H]1c2ccccc2C(=O)N(Cc2cc(C(F)(F)F)cc(C(F)(F)F)c2)[C@H]1c1ccc(CO)cc1 | -0.141
CC(C)(C)N1CC=CC23O[C@@H]4C=CCOC(=O)[C@@H]4[C@H]2C(=O)N(CCCCCO)[C@@H]3C1=O (stereo partly specified) | -1.45
CCOC(=O)C[C@H]1[C@H](OC(=O)c2ccc(-c3ccccc3)cc2)[C@@H](NC(=O)Cc2ccc(OC)cc2)c2cc(OCCCO)ccc2N1C(=O)c1ccc2ccccc2n1 | 0.0263

SMILES | composite z-score
COCCOC(=O)N1C(=O)[C@@]2(c3cc(C#CCNC(N)=O)ccc31)[C@H](c1ccc(O)cc1)N1[C@H](c3ccccc3)[C@H](c3ccccc3)OC(=O)[C@H]1[C@@H]2C(=O)Nc1nc2ccccc2s1 | 1.1
COc1ccc(C#Cc2ccc3c(c2)[C@]2(C(=O)N3)[C@H](C(=O)NC[C@H](O)c3ccccc3)[C@H]3C(=O)O[C@H](c4ccccc4)[C@H](c4ccccc4)N3[C@@H]2c2ccc(OCCO)cc2)cc1 | 1.76
O=C1OCCC=C[C@H]2OC34C=CCN(Cc5ccccc5)C(=O)[C@H]3N(CCCO)C(=O)[C@@H]4C12 (stereo partly specified) | -0.473
COC(=O)[C@@]1(Cc2ccccc2)N=C(c2ccc(OCCCO)cc2)O[C@H]1c1ccccc1N=[N+]=[N-] | 0.778
COc1ccc(NN2C(C(O)c3ccc(OC)c(OCc4ccccc4)c3)C=CC3C(=O)N(C4CCCCC4)C(=O)C32)cc1 (stereo unspecified) | 1.82
C=CCC(OC(C)=O)[C@@H]1[C@@H](N(Cc2cccc3ccccc23)C(=O)c2cccc3ccccc23)c2cc(OCCCO)ccc2N1C(=O)c1ccc2ccccc2n1 (stereo partly specified) | -0.198
CC(C)CNC(=O)[C@@]1(c2ccc([N+](=O)[O-])cc2)CC(=O)N(CC23CC4CC(CC(C4)C2)C3)[C@@H]1c1ccc(CO)cc1I | 0.504
Cc1ccc(S[C@]2(C(=O)NCC(C)C)CC(=O)N(Cc3ccccc3Cl)[C@@H]2c2ccc(CO)cc2)cc1 | 0.86
[N-]=[N+]=NCc1ccccc1C[C@]1(C(=O)O)N=C(c2ccc(OCCCO)cc2)O[C@H]1c1ccccc1 | 0.966
Cc1ccccc1C(O)C1C=CC2C(=O)N(C)C(=O)C2N1Nc1ccccc1 (stereo unspecified) | 1.08
O=C1O[C@H](c2ccccc2)[C@H](c2ccccc2)N2[C@H]1[C@@H](C(=O)N1CCN(c3ncccn3)CC1)[C@]1(C(=O)Nc3ccccc31)[C@H]2c1ccc(OCCO)cc1 | 0.4
CCCCCN1CC=CC23O[C@@H]4/C=C\CCC(C)OC(=O)C4[C@H]2C(=O)N(CCCCCO)[C@@H]3C1=O (stereo partly specified) | -0.937
CC(C)Cc1ccc(CN2CC[C@@H](NS(=O)(=O)c3ccccc3)C2)cc1 | -0.577
C=CCC(OC(C)=O)[C@@H]1[C@@H](N(Cc2cccc3ccccc23)C(=O)c2ccc(C)cc2)c2cc(OCCCO)ccc2N1C(=O)Cc1ccc(OC)cc1 (stereo partly specified) | 0.215
CN1C(=O)C2C=CC(C(O)c3ccccn3)N(Nc3ccccc3)C2C1=O (stereo unspecified) | 0.476
COc1cccc(C(=O)O[C@H]2CC[C@]3(C)C4=C(CCC3C2(C)C)[C@]2(C)CC[C@H]([C@H](C)CCCC(C)C)[C@@]2(C)CC4)c1 (stereo partly specified) | 0.3
COc1ccc(C(=O)Nc2cccc(CN3C(=O)[C@@]4(O[C@@H](CCn5cc(CCO)nn5)[C@H]([Si](C)(C)c5ccc(OC)cc5)[C@H]4C)c4ccccc43)c2)cc1 | 1.6
O=C1N(CCS(=O)(=O)c2ccccc2)Cc2ccccc2C[C@]12N=C(c1ccc(OCCCO)cc1)O[C@@H]2c1ccccc1 | 1.59
